Consider 41 molecules from PubChem BioAssay (NCI).

The panel holds about 79,000 compounds, 15% with a hit somewhere; the sample as a whole holds those more often. Unmarked numbers belong to inactive results. Calls of active or inactive are those of the source. Rule as the data show it: active = growth inhibition above about 70%; inactive = the rest.

Test [1] is described as follows: NCI Yeast Anticancer Drug Screen. Data for the rad50 strain (AID 155).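 Also: 0% = growth of vehicle-only cultures of the same strain.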 The settings on record: S. cerevisiae rad50 strain growth inhibition; at 50.0 µM; hits give high values. The method, boiled down: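 DNA repair mutant yeast, compound exposure, growth read-out; inhibition is taken relative to vehicle.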
A short description of test [2]: NCI Yeast Anticancer Drug Screen. Data for the mec2-1 strain (AID 157). The note with it: S. cerevisiae mec2-1 strain, at 50.0 µM, hits give high values. Summed up: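 Strain: mec2-1 (DNA repair/cell cycle alteration). Compound exposure, then growth measured; inhibition expressed relative to vehicle.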
A short description of test [3]: NCI Yeast Anticancer Drug Screen. Data for the sgs1 mgt1 strain (AID 161).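 Also: 0% = growth of cultures given vehicle only.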 The note with it: S. cerevisiae sgs1 mgt1 strain, at 50.0 µM, hits give high values. Summed up:
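Inhibition of yeast growth, normalised to vehicle-treated controls, is reported for a strain bearing genetic alterations in DNA damage repair.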

The nature of test [4]: NCI Yeast Anticancer Drug Screen. Data for the cln2 rad14 strain (AID 165).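 Also: 0% = growth equal to vehicle treated cultures.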 The note with it: S. cerevisiae cln2 rad14 strain, at 50.0 µM, hits give high values. The method, boiled down: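 Compounds are applied to the cln2 rad14 yeast strain, and growth is then compared with that of vehicle-treated cultures to give inhibition.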
A short description of test [5]: NCI Yeast Anticancer Drug Screen. Data for the bub3 strain (AID 167). The settings on record: S. cerevisiae bub3 mutant strain, at 50.0 µM, hits give high values. Summed up: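 In this screen, a yeast mutant lacking normal mitotic checkpoint function is challenged with compound. Relative growth versus vehicle gives the inhibition value.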
Test [6] is described as follows: NCI Yeast Anticancer Drug Screen. Data for the mlh1 rad18 strain (AID 175). The settings on record: S. cerevisiae mlh1 rad18 strain growth inhibition; at 50.0 µM; hits give high values. The method, boiled down: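 Read-out is yeast growth inhibition, calculated against vehicle-only controls. The compound was applied to a strain engineered with DNA damage repair alterations.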

For `NC(=O)C1C(=O)c2cccc3c2C1CCCC3` (stereo unspecified), the growth inhibition was -11% in test [1]; 9.85% in test [2]; -5.6% in test [3]; -31% in test [4]; -11% in test [5]; 20.7% in test [6].
Turning to `CCCNC(=S)N=Nc1c(O)[nH]c2ccccc12`, the growth inhibition was -46.2% in test [1]; -55.8% in test [2]; -25.1% in test [3]; -31.5% in test [4]; -22.2% in test [5]; -11.2% in test [6].
For the molecule `Nc1nc(N)nc(-c2ccco2)n1`, the growth inhibition in test [1] is -15.1%; in test [2], -6.6%; in test [3] it was -27.1%; in test [4], -81.8%; in test [5], -0.85%; in test [6] it was -5.2%.
`O=C(NCCc1c[nH]c2ccccc12)C(F)(F)F`: the growth inhibition in test [1] is -15.8%; in test [2], 7.6%; in test [3], 18.2%; in test [4] it was 6.85%; in test [5], 29.2%; in test [6], 0.3%.
For `COc1cc2c(cc1O)C(Cc1ccccc1)N(C)CC2O` (stereo unspecified), the growth inhibition was -12.6% in test [1]; -4.7% in test [2]; -4% in test [3]; -5.7% in test [4]; -7.55% in test [5]; 0% in test [6].
With `CCOC(C#CC(C)=O)OCC`, the growth inhibition in test [1] was 31.1%; in test [2] it was 31.3%; in test [3], 22.9%; in test [4] it was 6.65%; in test [5], 46%; in test [6], 47.9%.
In the case of `COC(=O)C(C)=C1CCCCC1`, the growth inhibition in test [1] was 17.9%; in test [2] it was -3.9%; in test [3] it was -13.2%; in test [4], -38%; in test [5] it was 11.6%; in test [6], -13.2%.
With `CCN(CC)C(=S)N1CCCCC1`, the growth inhibition in test [1] is 10.2%; in test [2], -14.6%; in test [3] it was -14.2%; in test [4], -65.4%; in test [5] it was -15.9%; in test [6] it was -7.25%.
Turning to `C=CCCCCCCCCC(=O)Nc1cc2c3c(c1)CCCN3CCC2`, the growth inhibition in test [1] is 6.95%; in test [2], 8.75%; in test [3], 1.1%; in test [4], -13.8%; in test [5], 10.6%; in test [6], 20.9%.
Regarding `Fc1ccc(-c2cc(-c3ccc(F)cc3)cc(-c3ccc(F)cc3)c2)cc1`, the growth inhibition in test [1] is -0.4%; in test [2], 11.5%; in test [3], 13.2%; in test [4] it was 14.2%; in test [5], -8.15%; in test [6], 10.4%.
Regarding `CC(C)C(/C=C/c1ccc(Br)cc1)=N\NC(N)=O`, the growth inhibition in test [1] was -14.1%; in test [2], -29.2%; in test [3], -40.8%; in test [4] it was -13.9%; in test [5], -18.1%; in test [6] it was -18.9%.
For the molecule `CCOC(=O)C(=O)C(C(=O)c1ccccn1)c1nc2n(c1O)C(=N)N=N2` (stereo unspecified), the growth inhibition was -4.1% in test [1]; 4.4% in test [2]; -3.1% in test [3]; -0.25% in test [4]; -5.35% in test [5]; 5.3% in test [6].
Regarding `Clc1nncc2sc(-c3ccccc3)nc12`, the growth inhibition in test [1] was 20.9%; in test [2], -1.7%; in test [3], 28.1%; in test [4], 17.4%; in test [5], 18.3%; in test [6], -18.3%.
In the case of `c1ccc(OC23CC4CC(CC(C4)C2)C3)cc1`, the growth inhibition in test [1] is -9.45%; in test [2], -5%; in test [3] it was -5.2%; in test [4], 42.8%; in test [5], -18.8%; in test [6], -21.6%.
Turning to `C=CC(CO)N1CCCCC1` (stereo unspecified), the growth inhibition is -9.15% in test [1]; 24.6% in test [2]; -1.05% in test [3]; -8.9% in test [4]; -19.2% in test [5]; 13.9% in test [6].
`Cc1ccc(S(=O)(=O)OCC(F)(F)C(F)(F)C(F)(F)CO)cc1`: the growth inhibition in test [1] is 19.1%; in test [2], 3.3%; in test [3], 22.2%; in test [4] it was -15.6%; in test [5], 3.85%; in test [6], -15.5%.
Consider `CC(C)(C)SCCCCO`, for which the growth inhibition is -7.3% in test [1]; 19.4% in test [2]; -0.8% in test [3]; 0.35% in test [4]; -5.2% in test [5]; -3.15% in test [6].
For the molecule `CCOC(=O)c1c(NC(=O)CCl)ssc1=S`, the growth inhibition is 15.2% in test [1]; 28.4% in test [2]; 42.5% in test [3]; 22.8% in test [4]; 4.7% in test [5]; 43.6% in test [6].
As for `NC(=O)c1nnc2c(F)cccc2c1N`, the growth inhibition in test [1] is -39.2%; in test [2] it was -29.4%; in test [3], -15.3%; in test [4], -0.8%; in test [5], -27.2%; in test [6], -24.6%.
In the case of `Cn1c(=O)c2c(ncn2CCNC(c2ccccc2)c2cccc(Cl)c2)n(C)c1=O` (stereo unspecified), the growth inhibition is 6% in test [1]; -8.05% in test [2]; 4.35% in test [3]; -8.3% in test [4]; 0.8% in test [5]; 12.8% in test [6].
With `C=CCN(CC=C)CCNc1cc(C)nc(Nc2nc3ccc(Cl)cc3[nH]2)n1`, the growth inhibition in test [1] was 90.6% (active); in test [2], 50.4%; in test [3], 93.2% (active); in test [4], 82% (active); in test [5], 24.9%; in test [6], 91.5% (active).
As to `N#C/C(=C\c1c2ccccc2c(Cl)c2ccccc12)C(N)=S`, the growth inhibition in test [1] is 34.2%; in test [2] it was 24.9%; in test [3], 45.1%; in test [4], 7.55%; in test [5], 15.4%; in test [6], 24.4%.
For `CC1OC2(CC(OCc3ccccc3)C1OCc1ccccc1)OCCO2` (stereo unspecified), the growth inhibition is -10.9% in test [1]; -3.85% in test [2]; -8.7% in test [3]; -4.8% in test [4]; 21.6% in test [5]; -31.9% in test [6].
Consider `CCOC(=O)C1=C(C)N(Cc2ccccc2)C(C)=C(C(=O)OCC)C1c1ccccc1O`, for which the growth inhibition was 20.5% in test [1]; 28.2% in test [2]; 20.1% in test [3]; 17.6% in test [4]; 30.8% in test [5]; 18.6% in test [6].
`C=C(Cl)C(Cl)(CBr)CCC(Br)C(C)(C)Cl` (stereo unspecified): the growth inhibition in test [1] is 20.6%; in test [2], 41%; in test [3] it was 51.5%; in test [4], 22.4%; in test [5] it was 42.6%; in test [6], -22.8%.
For `CC1(C)CCCC2(C)[C@@H]1CC[C@]13C[C@](C)(CC[C@@H]21)[C@@H]3CO` (stereo partly specified), the growth inhibition in test [1] was -17.8%; in test [2], -2.9%; in test [3], -22.6%; in test [4], -3.35%; in test [5], -32.1%; in test [6], -19.9%.
Take `C=C(Nc1ccc(OC)cc1OC)C(=O)Cc1cccc[n+]1[O-]`: the growth inhibition is 6.25% in test [1]; -2.45% in test [2]; -10.5% in test [3]; -2.4% in test [4]; -3.4% in test [5]; -8.8% in test [6].
For `CCCC1=C(c2ccc(OC)cc2)Cc2cc(OC)ccc21`, the growth inhibition in test [1] is -14.9%; in test [2] it was -16.9%; in test [3] it was -1.05%; in test [4] it was -2.4%; in test [5] it was 2.1%; in test [6], 9%.
On to `CC(=O)CSc1cc(C)c2ccccc2n1`, for which the growth inhibition in test [1] was -6.6%; in test [2], -7.35%; in test [3], -11.1%; in test [4] it was -10.8%; in test [5], -13.1%; in test [6], 1.05%.
With `O=C(O)c1cccnc1Cl`, the growth inhibition in test [1] is 10.2%; in test [2], -3.5%; in test [3], -9.9%; in test [4], 14.4%; in test [5] it was 4.15%; in test [6] it was -4.45%.
As for `CC(C)Cn1cnc2c(SCc3ccccn3)nc(N)nc21`, the growth inhibition is -6.45% in test [1]; -17.4% in test [2]; -10.2% in test [3]; -30.6% in test [4]; -48.5% in test [5]; -17.4% in test [6].
Take `CC(C)(C)c1cc(C(=O)O)c2c(c1)C(=O)OC2(c1ccccc1)c1ccccc1C(=O)O` (stereo unspecified): the growth inhibition was 29.1% in test [1]; 7.6% in test [2]; 5.6% in test [3]; 9.95% in test [4]; 8.75% in test [5]; 31.2% in test [6].
Consider `OCC1OC(n2cc(I)c3c(Cl)ncnc32)C(O)C1O` (stereo unspecified), for which the growth inhibition in test [1] is 0.7%; in test [2] it was -15.4%; in test [3], -4.05%; in test [4] it was -36.8%; in test [5] it was 1.6%; in test [6], 3.95%.
On to `COc1cc2c(SCCN(C)C)nc3ccccc3c2c2ccccc12`, for which the growth inhibition in test [1] was 89.9% (active); in test [2] it was 92.3% (active); in test [3] it was 90.8% (active); in test [4], 87.8% (active); in test [5], 91.5% (active); in test [6], 89.1% (active).
With `CCOC(=O)CNC=O`, the growth inhibition in test [1] is 33.5%; in test [2], -6.1%; in test [3], -2.7%; in test [4], 26.4%; in test [5], -1.8%; in test [6], 8.55%.
For `NC(=O)CN1CC(C2=C(O)CN(CC(N)=O)C2=O)=CC1=O`, the growth inhibition was -23.9% in test [1]; -8.6% in test [2]; -10.1% in test [3]; -43.5% in test [4]; -6.35% in test [5]; -9.2% in test [6].
With `O=C1Nc2ccccc2N=NN1CCCl`, the growth inhibition was 22.2% in test [1]; 6.4% in test [2]; -2.85% in test [3]; 1.85% in test [4]; -7.3% in test [5]; -18.4% in test [6].
On to `NC(=O)NC1=NCCC(=O)N1CCc1c[nH]c2ccccc12`, for which the growth inhibition in test [1] is 51.3%; in test [2], 75.9% (active); in test [3], 84.2% (active); in test [4], 78.5% (active); in test [5] it was 77.7% (active); in test [6], 88% (active).
In the case of `CCN(C(=O)c1ccc([N+](=O)[O-])cc1)C(c1ccccc1)P(=O)(c1ccccc1)c1ccccc1` (stereo unspecified), the growth inhibition in test [1] is -12.4%; in test [2], -4.5%; in test [3], -15.1%; in test [4], -37%; in test [5], 2.7%; in test [6], 1.45%.
`CN1CC(O)CN(C)C1=S`: the growth inhibition in test [1] is -9.05%; in test [2], -8.2%; in test [3] it was 1.6%; in test [4], -34.6%; in test [5], -7.9%; in test [6] it was -5%.
For `O=C(O)Cc1cc(O)c(CC(=O)O)cc1O`, the growth inhibition was -11.9% in test [1]; -21.9% in test [2]; -49.4% in test [3]; -20.4% in test [4]; -22.4% in test [5]; -4.1% in test [6].
